# Measurements published in PMC7862700, “An all-to-all approach to the identification of sequence-specific readers for epigenetic DNA modifications on cytosine”.
# Key:
# Assay in all cases: DAPPL (digital affinity profiling via proximity ligation, sequencing); 10 mM Tris-HCl pH 7.5, 50 mM NaCl, 1 mM DTT, 4% glycerol, room temperature, 30 min; GST-TFs on glutathione beads, 16-mer random dsDNA library, 0.1% formaldehyde crosslink after washing; high values mean tight binding
# Conditions in all cases: protein: recombinant; tags: N-terminal GST; dsDNA, one strand shown
# FEV = molecular target: T1, FEV (Homo sapiens, UniProt Q99581 1-238)
# T1 sequence: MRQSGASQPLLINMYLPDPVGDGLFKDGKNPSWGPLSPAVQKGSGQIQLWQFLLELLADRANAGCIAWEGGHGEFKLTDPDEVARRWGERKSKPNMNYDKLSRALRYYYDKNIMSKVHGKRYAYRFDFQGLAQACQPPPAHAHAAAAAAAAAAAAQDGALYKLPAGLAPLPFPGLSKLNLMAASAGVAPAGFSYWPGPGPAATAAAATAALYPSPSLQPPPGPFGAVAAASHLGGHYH
# In short: (§1)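 Binding signal is given per hexamer as its read frequency for a factor divided by its frequency in the tag-only sample. GST-fused human transcription factors were expressed in yeast, captured on glutathione beads, barcoded with DNA and pooled with that sample, then incubated with 200 nmole of a 16-mer random double-stranded DNA library in Tris/NaCl/DTT/glycerol buffer for 30 min at room temperature. The pools were then washed, crosslinked, proximity-ligated, amplified by PCR and sequenced on an Illumina NextSeq500.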
# ETV5 = ETV5 (Homo sapiens, UniProt P41161 1-510)
# ETV5, sequence (P41161 whole entry): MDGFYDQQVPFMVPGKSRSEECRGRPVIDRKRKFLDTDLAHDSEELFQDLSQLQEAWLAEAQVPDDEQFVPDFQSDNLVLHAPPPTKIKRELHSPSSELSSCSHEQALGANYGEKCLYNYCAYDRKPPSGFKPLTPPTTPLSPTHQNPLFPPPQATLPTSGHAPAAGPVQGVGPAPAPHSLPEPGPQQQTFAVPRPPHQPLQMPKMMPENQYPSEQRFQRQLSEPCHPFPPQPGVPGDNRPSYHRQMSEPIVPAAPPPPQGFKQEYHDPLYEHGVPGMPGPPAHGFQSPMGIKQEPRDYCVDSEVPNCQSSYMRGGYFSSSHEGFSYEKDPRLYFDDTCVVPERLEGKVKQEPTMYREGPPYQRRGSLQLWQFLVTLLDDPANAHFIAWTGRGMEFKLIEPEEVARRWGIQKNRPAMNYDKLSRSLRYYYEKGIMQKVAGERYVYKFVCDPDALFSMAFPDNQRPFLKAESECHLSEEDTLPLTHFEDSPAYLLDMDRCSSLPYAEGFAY
# In short: as §1
# SPIC = molecular target: T2, SPIC (Homo sapiens, UniProt Q8N5J4 1-248)
# T2 sequence: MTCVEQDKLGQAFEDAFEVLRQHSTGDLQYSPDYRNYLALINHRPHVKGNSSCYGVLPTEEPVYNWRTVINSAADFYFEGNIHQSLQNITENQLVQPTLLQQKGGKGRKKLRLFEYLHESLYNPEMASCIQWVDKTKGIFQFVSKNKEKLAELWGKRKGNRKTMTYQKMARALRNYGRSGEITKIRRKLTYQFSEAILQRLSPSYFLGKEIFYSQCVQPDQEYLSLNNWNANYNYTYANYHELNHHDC
# In short: as §1
# ELF4 = ELF4 (Homo sapiens, UniProt Q99607 1-663)
# ELF4, sequence (Q99607 whole entry): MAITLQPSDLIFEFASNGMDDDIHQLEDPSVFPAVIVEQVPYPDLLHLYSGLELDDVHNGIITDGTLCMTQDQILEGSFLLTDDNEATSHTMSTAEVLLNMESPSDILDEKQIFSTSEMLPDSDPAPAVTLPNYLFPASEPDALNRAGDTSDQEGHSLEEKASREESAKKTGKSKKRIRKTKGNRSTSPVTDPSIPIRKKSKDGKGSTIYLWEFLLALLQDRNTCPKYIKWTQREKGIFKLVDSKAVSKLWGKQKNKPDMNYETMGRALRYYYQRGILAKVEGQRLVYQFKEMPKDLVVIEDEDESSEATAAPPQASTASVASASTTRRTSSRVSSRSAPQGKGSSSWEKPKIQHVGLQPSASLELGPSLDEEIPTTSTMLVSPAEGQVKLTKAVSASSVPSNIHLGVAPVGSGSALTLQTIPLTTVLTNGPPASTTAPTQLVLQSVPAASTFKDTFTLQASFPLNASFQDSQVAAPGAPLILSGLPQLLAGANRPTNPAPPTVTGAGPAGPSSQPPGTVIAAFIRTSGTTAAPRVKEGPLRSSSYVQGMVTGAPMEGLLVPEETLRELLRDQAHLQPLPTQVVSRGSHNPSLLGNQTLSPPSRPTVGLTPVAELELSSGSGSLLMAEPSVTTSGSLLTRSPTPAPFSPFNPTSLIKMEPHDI
# In short: as §1
# ELK4 = molecular target: T3, ELK4 (Homo sapiens, UniProt P28324-2 1-405)
# T3 sequence: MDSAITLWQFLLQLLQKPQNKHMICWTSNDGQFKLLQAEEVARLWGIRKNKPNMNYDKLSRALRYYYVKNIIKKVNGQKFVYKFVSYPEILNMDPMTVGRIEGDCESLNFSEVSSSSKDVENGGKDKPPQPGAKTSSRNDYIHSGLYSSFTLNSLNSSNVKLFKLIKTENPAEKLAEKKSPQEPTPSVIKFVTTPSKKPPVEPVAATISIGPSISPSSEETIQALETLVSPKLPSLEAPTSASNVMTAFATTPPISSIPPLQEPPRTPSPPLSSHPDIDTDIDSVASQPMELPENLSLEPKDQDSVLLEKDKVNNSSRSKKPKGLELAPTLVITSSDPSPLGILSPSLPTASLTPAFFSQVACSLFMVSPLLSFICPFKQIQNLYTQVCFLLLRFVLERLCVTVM
# In short: as §1
# ETV2 = molecular target: T4, ETV2 (Homo sapiens, UniProt O00321 1-342)
# T4 sequence: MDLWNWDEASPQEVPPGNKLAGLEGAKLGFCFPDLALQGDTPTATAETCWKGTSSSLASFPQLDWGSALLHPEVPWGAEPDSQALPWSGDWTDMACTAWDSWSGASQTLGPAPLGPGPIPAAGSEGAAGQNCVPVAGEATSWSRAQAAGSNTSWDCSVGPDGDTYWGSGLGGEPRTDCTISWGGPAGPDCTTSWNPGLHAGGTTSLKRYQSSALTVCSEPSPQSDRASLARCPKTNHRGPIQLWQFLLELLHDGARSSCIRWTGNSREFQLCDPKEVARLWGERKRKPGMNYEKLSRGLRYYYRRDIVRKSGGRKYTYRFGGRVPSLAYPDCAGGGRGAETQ
# In short: as §1
# ELF3 = molecular target: T5, ELF3 (Homo sapiens, UniProt P78545 1-371)
# T5 sequence: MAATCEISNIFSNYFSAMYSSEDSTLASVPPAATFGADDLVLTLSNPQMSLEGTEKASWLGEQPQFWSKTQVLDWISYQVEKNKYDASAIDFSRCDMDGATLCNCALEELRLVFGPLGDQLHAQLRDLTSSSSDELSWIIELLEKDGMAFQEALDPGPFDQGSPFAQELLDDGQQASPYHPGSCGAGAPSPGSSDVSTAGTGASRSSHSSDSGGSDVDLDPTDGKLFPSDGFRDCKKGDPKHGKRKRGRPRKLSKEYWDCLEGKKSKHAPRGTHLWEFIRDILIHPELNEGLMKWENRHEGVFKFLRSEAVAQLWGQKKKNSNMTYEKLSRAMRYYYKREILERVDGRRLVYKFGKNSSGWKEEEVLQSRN
# In short: as §1
# ETV1 = ETV1 (Homo sapiens, UniProt P50549 1-477)
# ETV1, sequence (P50549 whole entry): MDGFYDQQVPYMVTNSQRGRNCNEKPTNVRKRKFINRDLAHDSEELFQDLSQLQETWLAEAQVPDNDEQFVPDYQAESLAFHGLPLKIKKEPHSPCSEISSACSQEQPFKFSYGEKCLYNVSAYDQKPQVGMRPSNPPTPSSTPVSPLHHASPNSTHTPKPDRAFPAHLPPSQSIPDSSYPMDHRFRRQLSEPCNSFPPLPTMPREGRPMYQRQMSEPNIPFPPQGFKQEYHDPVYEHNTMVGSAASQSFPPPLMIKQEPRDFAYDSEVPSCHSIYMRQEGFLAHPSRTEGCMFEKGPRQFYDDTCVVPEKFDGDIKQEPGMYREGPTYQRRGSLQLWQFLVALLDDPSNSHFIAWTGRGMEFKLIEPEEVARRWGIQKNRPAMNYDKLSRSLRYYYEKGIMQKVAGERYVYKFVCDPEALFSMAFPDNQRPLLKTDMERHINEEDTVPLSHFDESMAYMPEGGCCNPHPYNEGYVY
# In short: as §1
# ERF = molecular target: T6, ERF (Homo sapiens, UniProt P50548 1-548)
# T6 sequence: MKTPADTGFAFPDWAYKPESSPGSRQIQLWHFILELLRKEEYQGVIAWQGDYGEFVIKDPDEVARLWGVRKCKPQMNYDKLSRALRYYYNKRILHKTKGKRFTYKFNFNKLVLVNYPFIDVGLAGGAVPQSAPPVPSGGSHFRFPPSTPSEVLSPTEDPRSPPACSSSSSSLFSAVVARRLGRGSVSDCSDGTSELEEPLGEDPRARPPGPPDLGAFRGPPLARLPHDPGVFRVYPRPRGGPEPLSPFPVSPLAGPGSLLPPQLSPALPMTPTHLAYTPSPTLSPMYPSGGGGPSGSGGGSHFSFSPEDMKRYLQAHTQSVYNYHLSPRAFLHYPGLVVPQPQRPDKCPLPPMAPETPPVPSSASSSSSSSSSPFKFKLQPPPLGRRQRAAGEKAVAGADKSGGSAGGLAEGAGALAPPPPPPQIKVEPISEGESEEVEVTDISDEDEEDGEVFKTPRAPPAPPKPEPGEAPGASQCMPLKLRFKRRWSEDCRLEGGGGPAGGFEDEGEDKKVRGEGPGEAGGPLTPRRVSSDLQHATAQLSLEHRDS
# In short: as §1
# ETV3L = molecular target: T7, ETV3L (Homo sapiens, UniProt Q6ZN32 1-361)
# T7 sequence: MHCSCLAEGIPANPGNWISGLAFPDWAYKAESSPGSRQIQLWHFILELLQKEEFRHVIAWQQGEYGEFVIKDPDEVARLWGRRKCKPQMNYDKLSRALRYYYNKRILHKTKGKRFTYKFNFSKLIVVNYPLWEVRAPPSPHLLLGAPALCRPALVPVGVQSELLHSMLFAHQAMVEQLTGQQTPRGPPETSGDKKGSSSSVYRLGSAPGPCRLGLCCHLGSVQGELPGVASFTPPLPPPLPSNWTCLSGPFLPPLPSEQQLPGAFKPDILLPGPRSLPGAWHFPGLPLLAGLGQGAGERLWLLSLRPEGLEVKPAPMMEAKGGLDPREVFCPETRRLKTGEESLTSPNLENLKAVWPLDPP
# In short: as §1
# ETS2 = molecular target: T8, ETS2 (Homo sapiens, UniProt P15036 1-469)
# T8 sequence: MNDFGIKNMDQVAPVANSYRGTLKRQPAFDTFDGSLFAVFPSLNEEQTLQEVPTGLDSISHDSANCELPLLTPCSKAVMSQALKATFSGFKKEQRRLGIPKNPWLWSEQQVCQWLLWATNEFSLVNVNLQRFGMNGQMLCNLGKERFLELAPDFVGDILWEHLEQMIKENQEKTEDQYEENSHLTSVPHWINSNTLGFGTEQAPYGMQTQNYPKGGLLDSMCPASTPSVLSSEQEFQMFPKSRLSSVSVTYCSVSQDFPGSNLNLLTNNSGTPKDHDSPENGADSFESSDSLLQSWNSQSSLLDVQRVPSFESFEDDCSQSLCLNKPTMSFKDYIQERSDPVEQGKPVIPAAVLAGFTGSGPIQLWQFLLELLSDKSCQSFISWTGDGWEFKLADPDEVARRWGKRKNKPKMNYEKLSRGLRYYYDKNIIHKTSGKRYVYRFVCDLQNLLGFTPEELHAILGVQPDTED
# In short: as §1
# SPDEF = molecular target: T9, SPDEF (Homo sapiens, UniProt O95238 1-335)
# T9 sequence: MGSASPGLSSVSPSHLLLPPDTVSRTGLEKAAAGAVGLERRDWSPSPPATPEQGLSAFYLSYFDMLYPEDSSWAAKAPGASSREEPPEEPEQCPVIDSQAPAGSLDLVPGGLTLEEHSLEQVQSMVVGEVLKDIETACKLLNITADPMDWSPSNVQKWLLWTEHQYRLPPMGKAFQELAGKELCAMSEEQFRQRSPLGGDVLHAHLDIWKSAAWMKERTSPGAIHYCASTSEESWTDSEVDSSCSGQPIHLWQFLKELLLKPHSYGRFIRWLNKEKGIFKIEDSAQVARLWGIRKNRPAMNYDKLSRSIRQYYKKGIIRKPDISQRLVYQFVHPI
# In short: as §1
# ETV7 = molecular target: T10, ETV7 (Homo sapiens, UniProt Q9Y603 1-341)
# T10 sequence: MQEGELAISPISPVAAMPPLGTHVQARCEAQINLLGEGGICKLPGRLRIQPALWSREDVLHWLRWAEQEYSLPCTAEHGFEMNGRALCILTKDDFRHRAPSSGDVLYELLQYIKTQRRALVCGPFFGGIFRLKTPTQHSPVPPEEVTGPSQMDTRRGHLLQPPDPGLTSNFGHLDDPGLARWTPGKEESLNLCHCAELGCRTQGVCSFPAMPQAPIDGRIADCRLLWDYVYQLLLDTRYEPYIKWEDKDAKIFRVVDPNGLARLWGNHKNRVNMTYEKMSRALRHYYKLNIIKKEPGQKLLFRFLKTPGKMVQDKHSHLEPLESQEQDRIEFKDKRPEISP
# In short: as §1
# ELF5 = molecular target: T11, ELF5 (Homo sapiens, UniProt Q9UKW6-2 1-255)
# T11 sequence: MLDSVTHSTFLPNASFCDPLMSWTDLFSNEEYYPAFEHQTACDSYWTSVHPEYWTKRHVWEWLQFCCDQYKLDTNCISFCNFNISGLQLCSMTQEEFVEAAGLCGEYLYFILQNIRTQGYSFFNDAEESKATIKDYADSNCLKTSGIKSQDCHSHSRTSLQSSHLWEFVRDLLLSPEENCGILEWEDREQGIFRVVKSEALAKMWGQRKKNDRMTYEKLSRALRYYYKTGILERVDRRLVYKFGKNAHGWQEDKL
# In short: as §1
# ETV3 = molecular target: T12, ETV3 (Homo sapiens, UniProt P41162-2 1-143)
# T12 sequence: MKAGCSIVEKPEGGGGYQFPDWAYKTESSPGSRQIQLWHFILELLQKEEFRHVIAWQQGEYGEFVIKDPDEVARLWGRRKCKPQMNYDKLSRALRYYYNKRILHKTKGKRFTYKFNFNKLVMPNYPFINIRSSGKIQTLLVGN
# In short: as §1
# ETV6 = ETV6 (Homo sapiens, UniProt P41212 1-452)
# ETV6, sequence (P41212 whole entry): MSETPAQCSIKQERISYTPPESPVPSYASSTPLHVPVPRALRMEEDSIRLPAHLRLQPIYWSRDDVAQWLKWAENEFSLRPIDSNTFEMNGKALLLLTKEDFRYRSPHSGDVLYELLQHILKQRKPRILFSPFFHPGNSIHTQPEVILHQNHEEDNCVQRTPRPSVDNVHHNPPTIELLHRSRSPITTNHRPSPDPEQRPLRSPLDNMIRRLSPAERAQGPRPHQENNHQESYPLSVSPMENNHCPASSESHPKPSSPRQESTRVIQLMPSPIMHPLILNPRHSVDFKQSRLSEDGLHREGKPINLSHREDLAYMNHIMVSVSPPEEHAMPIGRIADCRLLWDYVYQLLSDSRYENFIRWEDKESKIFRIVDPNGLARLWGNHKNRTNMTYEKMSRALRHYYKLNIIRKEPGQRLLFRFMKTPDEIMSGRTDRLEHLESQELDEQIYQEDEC
# In short: as §1
Sequence,binding signal (FEV),binding signal (ETV5),binding signal (SPIC),binding signal (ELF4),binding signal (ELK4),binding signal (ETV2),binding signal (ELF3),binding signal (ETV1),binding signal (ERF),binding signal (ETV3L),binding signal (ETS2),binding signal (SPDEF),binding signal (ETV7),binding signal (ELF5),binding signal (ETV3),binding signal (ETV6)
GTCCCC,"1.18 fold enrichment (6-mer frequency, TF over GST control)","1.27 fold enrichment (6-mer frequency, TF over GST control)","1.26 fold enrichment (6-mer frequency, TF over GST control)","1.2 fold enrichment (6-mer frequency, TF over GST control)","1.26 fold enrichment (6-mer frequency, TF over GST control)","1.22 fold enrichment (6-mer frequency, TF over GST control)","1.38 fold enrichment (6-mer frequency, TF over GST control)","1.29 fold enrichment (6-mer frequency, TF over GST control)","1.23 fold enrichment (6-mer frequency, TF over GST control)","1.15 fold enrichment (6-mer frequency, TF over GST control)","1.15 fold enrichment (6-mer frequency, TF over GST control)","1.14 fold enrichment (6-mer frequency, TF over GST control)","1.27 fold enrichment (6-mer frequency, TF over GST control)","1.13 fold enrichment (6-mer frequency, TF over GST control)","1.14 fold enrichment (6-mer frequency, TF over GST control)","1.24 fold enrichment (6-mer frequency, TF over GST control)"
AACACC,"1.15 fold enrichment (6-mer frequency, TF over GST control)","1.04 fold enrichment (6-mer frequency, TF over GST control)","1.02 fold enrichment (6-mer frequency, TF over GST control)","1.14 fold enrichment (6-mer frequency, TF over GST control)","1.13 fold enrichment (6-mer frequency, TF over GST control)","1.15 fold enrichment (6-mer frequency, TF over GST control)","1.09 fold enrichment (6-mer frequency, TF over GST control)","1.13 fold enrichment (6-mer frequency, TF over GST control)","1.15 fold enrichment (6-mer frequency, TF over GST control)","1.15 fold enrichment (6-mer frequency, TF over GST control)","1.13 fold enrichment (6-mer frequency, TF over GST control)","1.15 fold enrichment (6-mer frequency, TF over GST control)","1.13 fold enrichment (6-mer frequency, TF over GST control)","1.09 fold enrichment (6-mer frequency, TF over GST control)","1.13 fold enrichment (6-mer frequency, TF over GST control)","1.06 fold enrichment (6-mer frequency, TF over GST control)"
CGCTAC,"1.18 fold enrichment (6-mer frequency, TF over GST control)","1.15 fold enrichment (6-mer frequency, TF over GST control)","1.18 fold enrichment (6-mer frequency, TF over GST control)","1.24 fold enrichment (6-mer frequency, TF over GST control)","1.2 fold enrichment (6-mer frequency, TF over GST control)","1.25 fold enrichment (6-mer frequency, TF over GST control)","1.24 fold enrichment (6-mer frequency, TF over GST control)","1.27 fold enrichment (6-mer frequency, TF over GST control)","1.24 fold enrichment (6-mer frequency, TF over GST control)","1.17 fold enrichment (6-mer frequency, TF over GST control)","1.24 fold enrichment (6-mer frequency, TF over GST control)","1.21 fold enrichment (6-mer frequency, TF over GST control)","1.2 fold enrichment (6-mer frequency, TF over GST control)","1.16 fold enrichment (6-mer frequency, TF over GST control)","1.16 fold enrichment (6-mer frequency, TF over GST control)","1.27 fold enrichment (6-mer frequency, TF over GST control)"
